This is part of a sample that, as a whole, favours compounds with a hit. Of some 83,000 tested, about 20% had one in any assay.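 Growth was measured after 48 h exposure to one concentration of compound in 96-well plates. Values under 10 count as active.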 Calls of active or inactive are those of the source.
Columns and labels:
Assay in all cases: NCI-60 one-dose screen, 48 h (100 = growth as untreated, 0 = no growth, -100 = all killed)
Details in all cases: 10 µM unless noted
[1] = system: DU-145 prostate
[2] = system: K-562 leukemia
[3] = system: MALME-3M melanoma
[4] = system: MDA-MB-231 breast
[5] = system: RXF 393 renal
[6] = system: SF-268 CNS
[7] = system: SF-295 CNS
[8] = system: SF-539 CNS
[9] = system: UACC-257 melanoma
[10] = system: M14 melanoma

Measured: growth

O=c1[nH]c(Cc2nc3ccccc3s2)nc2cc(Br)ccc12
inactive: [1] 70.5% | [2] 23.2% | [3] 90.7% | [4] 65.6% | [5] 104% | [6] 61% | [7] 76.5% | [8] 90.3% | [9] 72.2% | [10] 35.2%

CCOC(=O)c1c(C(=O)c2cn(C)c3ccc(Br)cc23)c(-c2cn(C)c3ccc(Br)cc23)n(NC(=O)OC(C)(C)C)c1C
inactive: [1] 97.9% [100 µM] | [2] 89.1% [100 µM] | [3] 32.8% [100 µM] | [4] 51.2% [100 µM] | [5] 24.2% [100 µM] | [6] 82.4% [100 µM] | [7] 33% [100 µM] | [8] 48.3% [100 µM] | [9] 94.8% [100 µM] | [10] 82.7% [100 µM]

CCC(=O)Oc1ccc(-c2ccccc2)cc1Br
inactive: [1] 107% | [2] 107% | [3] 109% | [4] 103% | [5] 106% | [6] 103% | [7] 104% | [8] 106% | [9] 106% | [10] 102%

CC(C)(C)[Si](C)(C)OC1[C@@H](CNC(=O)NC(=O)NC(N)=O)O[C@@H](n2cnc3c(NC(=O)Nc4ccccc4)ncnc32)[C@H]1O[Si](C)(C)C(C)(C)C (stereo not given in full)
inactive: [1] 58.9% | [2] 66.3% | [3] 79% | [4] 83.7% | [5] 71.6% | [6] 66.4% | [7] 73.1% | [8] 95.4% | [9] 94% | [10] 68%

CCCNC(=O)Nc1ccc2cc3ccc(NC(=O)NCCC)cc3nc2c1
inactive: [1] 118% | [2] 60.8% | [3] 79.1% | [4] 98.8% | [5] 77.7% | [6] 84.3% | [7] 115% | [8] 66.5% | [9] 87.5% | [10] 89.1%

Nc1nc2ccccc2c2c(=O)c3cccc(Cl)c3sc12
inactive: [1] 94.7% | [2] 91.7% | [3] 101% | [4] 78.9% | [5] 106% | [6] 102% | [7] 97.9% | [8] 88.4% | [9] 104% | [10] 96.9%

Cc1cccc(/C=C2\CN(C(=O)OC(C)(C)C)C/C(=C\c3cccc(C)c3)C2=O)c1
inactive: [1] 106% | [3] 90.6% | [4] 98.8% | [5] 128% | [6] 94.1% | [7] 101% | [8] 104% | [9] 94.7% | [10] 90.5%
active: [2] 5.44%

CCOC(=O)C1=C(N)Oc2c(sc3c(F)cccc23)C1c1ccc(O)cc1 (stereo not given)
inactive: [1] 66.8% | [2] 12.6% | [3] 54.4% | [4] 36.9% | [5] 46.1% | [6] 37% | [7] 56.3% | [8] 42.5% | [9] 49.8% | [10] 22.9%

CN(C)S(=O)(=O)c1cccc(C(=O)Nc2nc(-c3ccc(F)c(F)c3)cs2)c1
inactive: [1] 70.7% | [2] 39.4% | [3] 90.9% | [4] 69.4% | [5] 55.1% | [6] 88.9% | [7] 49.3% | [8] 66.4% | [9] 42.5% | [10] 60.8%

CS(=O)(=O)c1ccc(-c2cnn3ccc(-c4cccc(S(=O)(=O)C5CC5)c4)nc23)cc1
inactive: [1] 61.7% | [2] 78% | [3] 50.2% | [4] 53% | [5] 22.2% | [6] 45.5% | [7] 56.9% | [8] 60.8% | [9] 58.3% | [10] 64.3%

CCOC(=O)c1cc(C(=O)c2cc(OC)c(OC)c(OC)c2)n2ncccc12
inactive: [1] 23.7% | [2] 10.9% | [3] 44.9% | [4] 31.2% | [6] 47.7% | [7] 13.6% | [9] 52.1%
active: [5] -4.2% | [8] -12.3% | [10] 3.88%

Cc1ccc2c(n1)C(=O)C(Br)=C(C1CCCC1)C2=O
inactive: [1] 105% | [2] 34.3% | [3] 110% | [4] 85.2% | [5] 89.3% | [6] 96.5% | [7] 103% | [8] 99.7% | [9] 99.3% | [10] 101%

COc1ccc2c(c1)c(-c1nc(-c3c[nH]c4ccncc34)cs1)cn2C
active: [1] -68% | [2] -60.8% | [3] -92.9% | [4] -81.8% | [5] -83.8% | [6] -78.7% | [7] -76.1% | [8] -96.9% | [9] -79% | [10] -84%

CCOC(=O)c1csc(NC(=O)COc2ccc(/C=C3\Oc4ccccc4C3=O)cc2)n1
inactive: [1] 114% | [2] 62.7% | [3] 109% | [4] 81.7% | [5] 79.6% | [6] 88.3% | [7] 102% | [8] 95.5% | [9] 87.9% | [10] 94.6%

c1ccc2cc(C[n+]3ccn(CCCCCCCCCCn4cc[n+](Cc5ccc6ccccc6c5)c4)c3)ccc2c1
active: [2] 8.6% | [3] -20.4% | [5] 9.07% | [9] -13.8%
inactive: [1] 28.4% | [4] 16.5% | [6] 13.7% | [7] 16.5% | [8] 10.4% | [10] 31.8%

Source: PubChem BioAssay (NCI)
